Reference: PubChem BioAssay (NCATS)
Results filed as inconclusive are left out. Activity calls are given as the source filed them. Unless noted, the call rests on the fitted dose curve; in most records, active means well fitted curve in the direction sought with a large enough effect; inconclusive means small, poorly fitted or top-dose-only effect, or another doubt; inactive means no such curve, though single readings can be large; an effect the other way counts as inactive or inconclusive.

Tests used:
CP211 = experiment: qHTS profiling for inhibitors of Plasmodium falciparum proliferation (AID 504749); further: nearly all actives have a fitted effect of over 60% in size; further: potency means the concentration at half of the fitted maximal effect; settings: P. falciparum in erythrocytes, SYBR Green DNA, 72 h; series mostly up to 12.8 µM
Summary of the method: (§1)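 Quantitative HTS: compounds pinned into medium, infected erythrocytes added (0.3% parasitemia, 2.5% hematocrit), 72 h culture at 37 C under 5% CO2. Saponin/Triton lysis with SYBR Green I, overnight RT, then fluorescence read.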

CP215 = experiment: as above; settings: P. falciparum in erythrocytes, SYBR Green DNA, 72 h; series mostly up to 12.8 µM
Summary of the method: as §1

CP269 = experiment: as above; settings: P. falciparum in erythrocytes, SYBR Green DNA, 72 h; series mostly up to 12.8 µM
Summary of the method: as §1

CP291 = experiment: as above; settings: P. falciparum in erythrocytes, SYBR Green DNA, 72 h; series mostly up to 12.8 µM
Summary of the method: as §1

CP315 = experiment: as above; settings: P. falciparum in erythrocytes, SYBR Green DNA, 72 h; series mostly up to 12.8 µM
Summary of the method: as §1

CP335 = experiment: as above; settings: P. falciparum in erythrocytes, SYBR Green DNA, 72 h; series mostly up to 12.8 µM
Summary of the method: as §1

DFO2036 = experiment: as above; settings: P. falciparum in erythrocytes, SYBR Green DNA, 72 h; series mostly up to 12.8 µM
Summary of the method: as §1

DIV14 = experiment: as above; settings: P. falciparum in erythrocytes, SYBR Green DNA, 72 h; series mostly up to 12.8 µM
Summary of the method: as §1

DIV17 = experiment: as above; settings: P. falciparum in erythrocytes, SYBR Green DNA, 72 h; series mostly up to 12.8 µM
Summary of the method: as §1

DIV30 = experiment: as above; settings: P. falciparum in erythrocytes, SYBR Green DNA, 72 h; series mostly up to 12.8 µM
Summary of the method: as §1

GB4 = experiment: as above; settings: P. falciparum in erythrocytes, SYBR Green DNA, 72 h; series mostly up to 12.8 µM
Summary of the method: as §1

P94_40 = experiment: as above; settings: P. falciparum in erythrocytes, SYBR Green DNA, 72 h; series mostly up to 12.8 µM
Summary of the method: as §1

PC26 = experiment: as above; settings: P. falciparum in erythrocytes, SYBR Green DNA, 72 h; series mostly up to 12.8 µM
Summary of the method: as §1

W2 = experiment: as above; settings: P. falciparum in erythrocytes, SYBR Green DNA, 72 h; series mostly up to 12.8 µM
Summary of the method: as §1

[1] = target: Cytochrome P450 3A4 (Homo sapiens) (UniProt P08684); experiment: qHTS Assay for Activators of Cytochrome P450 3A4 (AID 885); further: nearly all actives have a fitted effect of over 65% in size
Cytochrome P450 3A4 (Homo sapiens), sequence (P08684 whole entry, looked up): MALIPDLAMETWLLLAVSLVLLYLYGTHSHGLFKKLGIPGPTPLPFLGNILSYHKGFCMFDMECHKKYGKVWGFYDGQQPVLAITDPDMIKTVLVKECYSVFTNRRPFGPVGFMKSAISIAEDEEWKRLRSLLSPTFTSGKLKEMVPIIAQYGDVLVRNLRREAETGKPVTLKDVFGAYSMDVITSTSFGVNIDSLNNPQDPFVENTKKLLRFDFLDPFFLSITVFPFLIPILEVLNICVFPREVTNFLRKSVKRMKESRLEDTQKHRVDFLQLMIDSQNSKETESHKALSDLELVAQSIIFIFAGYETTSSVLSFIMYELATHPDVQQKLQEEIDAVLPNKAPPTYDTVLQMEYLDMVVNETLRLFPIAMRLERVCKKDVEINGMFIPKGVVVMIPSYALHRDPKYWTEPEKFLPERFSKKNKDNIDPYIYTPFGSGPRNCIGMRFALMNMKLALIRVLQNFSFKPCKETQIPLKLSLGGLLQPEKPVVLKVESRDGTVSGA
Summary of the method: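 CYP3A4 activity: Luciferin-PPXE O-dealkylation, 25uM substrate, 200mM KPO4, RT throughout. Read-out is luciferase luminescence; higher values reflect activation.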

[2] = target: Cytochrome P450 2D6 (Homo sapiens) (UniProt P10635); experiment: qHTS Assay for Inhibitors and Substrates of Cytochrome P450 2D6 (AID 891); further: nearly all actives have a fitted effect of over 60% in size; further: potency means the concentration at half of the fitted maximal effect
Cytochrome P450 2D6 (Homo sapiens), sequence (P10635 whole entry, looked up): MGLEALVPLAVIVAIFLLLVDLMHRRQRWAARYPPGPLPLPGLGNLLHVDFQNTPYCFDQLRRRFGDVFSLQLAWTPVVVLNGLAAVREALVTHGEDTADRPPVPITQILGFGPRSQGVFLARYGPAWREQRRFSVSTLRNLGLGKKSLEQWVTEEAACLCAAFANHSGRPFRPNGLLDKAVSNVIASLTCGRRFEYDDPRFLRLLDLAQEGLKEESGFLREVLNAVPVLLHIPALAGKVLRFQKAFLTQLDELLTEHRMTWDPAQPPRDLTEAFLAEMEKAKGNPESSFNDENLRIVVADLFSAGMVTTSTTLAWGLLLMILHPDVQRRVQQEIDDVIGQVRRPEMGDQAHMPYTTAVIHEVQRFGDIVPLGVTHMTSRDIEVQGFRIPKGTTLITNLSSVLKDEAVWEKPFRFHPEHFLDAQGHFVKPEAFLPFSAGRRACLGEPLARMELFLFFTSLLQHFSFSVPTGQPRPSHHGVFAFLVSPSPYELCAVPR
Summary of the method: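 Luminescent read-out of luciferin formed by 5 nM human CYP2D6 demethylating 30 uM Luciferin-ME EGE (Km level) over 60 min at room temperature after NADPH regeneration addition. Data normalized to full inhibition by 1.43 uM quinidine.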

[3] = target: Cytochrome P450 3A4 (Homo sapiens) (UniProt P08684); experiment: qHTS Assay for Inhibitors and Substrates of Cytochrome P450 3A4 (AID 884); further: nearly all actives have a fitted effect of over 50% in size; further: potency means the concentration at half of the fitted maximal effect
Summary of the method: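 Luminescent readout of luciferin produced by CYP3A4 (20 nM) dealkylation of Luciferin-PPXE, 25 uM (its KM). NADPH-driven reaction ran 60 min at RT after 10 min compound preincubation; data scaled to 57 uM ketoconazole as 100% inhibition.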

[4] = target: Cytochrome P450 2C9 (Homo sapiens) (UniProt P11712); experiment: qHTS Assay for Inhibitors and Substrates of Cytochrome P450 2C9 (AID 883); further: nearly all actives have a fitted effect of over 60% in size; further: potency means the concentration at half of the fitted maximal effect
Cytochrome P450 2C9 (Homo sapiens), sequence (P11712 whole entry, looked up): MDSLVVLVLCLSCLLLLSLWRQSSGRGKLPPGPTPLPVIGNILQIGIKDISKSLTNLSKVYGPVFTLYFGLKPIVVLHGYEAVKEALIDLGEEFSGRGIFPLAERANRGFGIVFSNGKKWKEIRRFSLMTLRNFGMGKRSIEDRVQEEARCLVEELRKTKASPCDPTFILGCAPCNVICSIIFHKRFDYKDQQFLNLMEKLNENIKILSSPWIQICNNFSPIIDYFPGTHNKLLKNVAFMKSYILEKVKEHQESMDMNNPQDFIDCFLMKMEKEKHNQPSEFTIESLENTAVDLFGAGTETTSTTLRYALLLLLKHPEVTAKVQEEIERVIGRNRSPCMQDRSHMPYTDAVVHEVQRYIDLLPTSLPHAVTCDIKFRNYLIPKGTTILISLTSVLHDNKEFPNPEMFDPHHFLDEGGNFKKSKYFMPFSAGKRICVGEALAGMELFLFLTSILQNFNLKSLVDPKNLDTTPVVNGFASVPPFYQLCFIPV
Summary of the method: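 Human CYP2C9 (10nM) hydroxylated Luciferin-H (100uM, at its KM) to luciferin in 25mM KPO4. Compound was preincubated 10 min at 37C, then NADPH regeneration started a 60 min reaction at 37C. Luminescence was read after detection reagent, normalized to 57uM sulphaphenazole.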

[5] = S16 Schwann cell PMP22 intronic element beta-lactamase assay (AID 624044; calls by dose curve; further: nearly all actives have a fitted effect of over 15% in size)
Summary of the method: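 Beta-lactamase reporter under a PMP22 intronic regulatory element in stable S16 rat Schwann cells; 24 h compound exposure. 460 nm blue signal normalized between DMSO (0%) and potassium clavulanate, with 535 nm FRET tracking viability; curves classed by r2 and response.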

[6] = target: Cytochrome P450 2C19 (Homo sapiens) (UniProt P33261); experiment: qHTS Assay for Inhibitors and Substrates of Cytochrome P450 2C19 (AID 899); further: nearly all actives have a fitted effect of over 60% in size; further: potency means the concentration at half of the fitted maximal effect
Cytochrome P450 2C19 (Homo sapiens), sequence (P33261 whole entry, looked up): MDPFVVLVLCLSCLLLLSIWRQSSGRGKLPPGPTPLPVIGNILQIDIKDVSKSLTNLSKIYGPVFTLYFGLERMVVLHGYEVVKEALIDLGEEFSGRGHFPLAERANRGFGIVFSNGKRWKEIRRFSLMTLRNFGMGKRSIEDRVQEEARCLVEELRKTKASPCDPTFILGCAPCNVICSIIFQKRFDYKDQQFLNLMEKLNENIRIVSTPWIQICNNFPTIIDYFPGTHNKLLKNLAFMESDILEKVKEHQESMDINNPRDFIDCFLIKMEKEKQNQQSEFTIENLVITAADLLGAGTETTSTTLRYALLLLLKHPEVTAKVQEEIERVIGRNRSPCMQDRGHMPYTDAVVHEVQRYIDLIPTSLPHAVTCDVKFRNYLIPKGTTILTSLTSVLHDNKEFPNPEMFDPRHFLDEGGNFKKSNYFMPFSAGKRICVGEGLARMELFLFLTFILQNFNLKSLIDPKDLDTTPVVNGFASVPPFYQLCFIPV
Summary of the method: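 Human CYP2C19 (5nM) with Luciferin-H EGE at 10uM (its KM) in 50mM KPO4 was preincubated with compound for 10 min at 37C. NADPH regeneration started a 60 min 37C reaction. Luciferin was read by luminescence, normalized to 57uM ketoconazole.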

Measured: Potency

CO[C@H]1[C@@H](OC(N)=O)[C@H](O)[C@@H](Oc2ccc3c(O)c(NC(=O)c4ccc(O)c(CC=C(C)C)c4)c(=O)oc3c2C)OC1(C)C
not listed: W2 | [1] | [2] | [3] | [4] | [5] | [6]
inactive: all other assays above

C[C@H]1CC[C@]2(OC1)O[C@@H]1C[C@@H]3[C@@H]4CC[C@H]5C[C@@H](O)CC[C@]5(C)[C@@H]4CC(=O)[C@@]3(C)[C@H]1[C@@H]2C
not listed: [1] | [2] | [3] | [4] | [5] | [6]
inactive: all other assays above

Cn1c(-c2ccc3c(c2)OCO3)cc(=O)c2ccccc21
active: [2] 1580 nM
inactive: [1]

N#Cc1cccc(-c2cncnc2-n2ccnc2)c1
inactive: [1]
active: [3] 2510 nM

CC(=O)OCC(=O)[C@@]1(O)[C@H](C)C[C@@H]2[C@H]3CCC4=CC(=O)C=C[C@]4(C)[C@]3(F)[C@@H](O)C[C@@]21C
not listed: DFO2036 | [1] | [2] | [3] | [4] | [5] | [6]
inactive: all other assays above

NC(=O)N/N=C\c1ccc([N+](=O)[O-])o1
inactive: [1]

C[C@@]12CC[C@@H]3c4ccc(O)cc4CC[C@H]3[C@H]1C[C@@H](O)[C@H]2O
inactive: [4]

Cc1ccc(S(=O)(=O)NC(=O)NN2C[C@H]3CCC[C@@H]3C2)cc1
not listed: DIV30 | [1] | [2] | [3] | [4] | [6]
inactive: all other assays above

NC(=O)c1cc[n+](CC2=C(C(=O)[O-])N3C(=O)[C@@H](NC(=O)Cc4cccs4)[C@@H]3SC2)cc1
not listed: CP291 | [1] | [2] | [3] | [4] | [6]
inactive: all other assays above

CC(C)(C)CC(C)(C)c1ccc(OCOCCOCCO)c(Cc2cc(C(C)(C)CC(C)(C)C)cc(Cc3cc(C(C)(C)CC(C)(C)C)ccc3OCOCCOCCO)c2OCOCCOCCO)c1
inactive: [1]

CC1(C)O[C@@H]2C[C@H]3[C@H]4C[C@H](F)C5=CC(=O)CC[C@]5(C)[C@@H]4[C@H](O)C[C@]3(C)[C@]2(C(=O)CO)O1
not listed: CP215 | [1] | [2] | [3] | [4] | [5] | [6]
inactive: all other assays above

C[C@H](Oc1ccccc1)C(=O)N[C@@H]1C(=O)N2[C@@H]1SC(C)(C)[C@@H]2C(=O)O
not listed: CP335 | [1] | [2] | [3] | [4] | [5] | [6]
inactive: all other assays above

Nc1ccccc1S(N)(=O)=O
inactive: [4]

CC(C)NC[C@H]1CCc2cc(CO)c([N+](=O)[O-])cc2N1
not listed: CP211 | [1] | [2] | [3] | [4] | [5] | [6]
inactive: all other assays above

CN(C)CCn1nnnc1SCC1=C(C(=O)O)N2C(=O)[C@@H](NC(=O)Cc3csc(N)n3)[C@@H]2SC1
active: W2 6420 nM
inactive: CP211 | CP215 | CP291 | CP315

COc1cc2nc(N3CCN(C(=O)[C@@H]4CCCO4)CC3)nc(N)c2cc1OC
not listed: DFO2036 | W2 | [1] | [2] | [3] | [4] | [6]
inactive: all other assays above

OCCN1CCN(CCC=C2c3ccccc3Sc3ccc(Cl)cc32)CC1
active: GB4 4050 nM | W2 721 nM
inactive: [1] | [5]

CN1CCN([C@@H](c2ccccc2)c2ccc(Cl)cc2)CC1
active: [2] 2000 nM | DIV14 2280 nM | W2 2030 nM
inactive: [5] | CP211 | CP269 | CP315 | DFO2036

Cc1onc(-c2c(Cl)cccc2Cl)c1C(=O)N[C@H]1C(=O)N2[C@H]1SC(C)(C)[C@H]2C(=O)O
inactive: [4] | [3] | [2] | [6]

NCc1ccccc1CC(=O)N[C@@H]1C(=O)N2C(C(=O)O)=C(CSc3nnnn3CC(=O)O)CS[C@@H]12
not listed: DIV30 | [1] | [2] | [3] | [4] | [6]
inactive: all other assays above

CCC(=O)O[C@@]1(C(=O)SCF)[C@@H](C)C[C@H]2[C@@H]3C[C@@H](F)C4=CC(=O)C=C[C@@]4(C)[C@]3(F)[C@@H](O)C[C@]21C
active: W2 3220 nM
inactive: [5] | CP211 | CP215 | CP291 | CP315

Clc1ccc([C@H](Cn2ccnc2)OCc2csc3c(Cl)cccc23)c(Cl)c1
active: [4] 316 nM | [3] 794 nM | [2] 5010 nM | [6] 251 nM | DIV14 5100 nM | DIV17 7210 nM | DIV30 5100 nM | GB4 5100 nM | P94_40 3550 nM | PC26 6420 nM | W2 2280 nM
inactive: [1] | [5]

NC(=O)c1ccc[n+]([C@@H]2O[C@H](COP(=O)([O-])OP(=O)(O)OC[C@H]3O[C@@H](n4cnc5c(N)ncnc54)[C@@H](O)[C@@H]3O)[C@@H](O)[C@@H]2O)c1
not listed: DFO2036 | PC26 | [1]
inactive: all other assays above

CC[C@H](Cc1c(I)cc(I)c(N)c1I)C(=O)O
not listed: W2 | [1] | [2] | [3] | [4] | [6]
inactive: all other assays above

CN(C/C=C\c1ccccc1)Cc1cccc2ccccc12
active: [2] 251 nM | [6] 501 nM
not listed: CP211 | CP291 | GB4 | W2 | [1] | [3] | [4]
inactive: all other assays above

Nc1ccn([C@@H]2CC[C@H](CO)O2)c(=O)n1
inactive: [4]

O=C(/C=C\c1ccc(O)c(O)c1)O[C@@H]1C[C@](O)(C(=O)O)C[C@@H](O)[C@@H]1O
inactive: [4]

C=CC1=C(C(=O)O)N2C(=O)[C@@H](NC(=O)/C(=N\OCC(=O)O)c3csc(N)n3)[C@@H]2SC1
not listed: [1] | [2] | [3] | [4] | [6]
inactive: all other assays above

C[C@@]12C=CC(=O)C=C1CC[C@@H]1[C@@H]2[C@H](O)C[C@]2(C)[C@@H]1CC[C@]2(O)C(=O)CO
inactive: [6]

CC[C@@H]1OC(=O)[C@H](C)[C@H](O[C@@H]2C[C@](C)(OC)[C@H](O)[C@H](C)O2)[C@H](C)[C@H](O[C@@H]2O[C@@H](C)C[C@@H](N(C)C)[C@@H]2O)[C@](C)(O)C[C@H](C)C(=O)[C@H](C)[C@H](O)[C@]1(C)O
inactive: [1]

NS(=O)(=O)c1cc2c(cc1C(F)(F)F)N[C@H](Cc1ccccc1)NS2(=O)=O
not listed: [2] | [3] | [4] | [5] | [6]
inactive: all other assays above

COc1cc2cc3c4cc(OC)c(OC)cc4cc[n+]3c(C)c2cc1OC
active: [3] 15800 nM
inactive: [1]
